The source of these data is the supplement of paper PMC6522484.

Molecules are shown by their SMILES. ± gives the standard deviation of the averaged measurements.

Assay [1] deals with DLD1. The assay can be described thus: cell viability (CellTiter-Glo) relative to plate median (fraction of plate median); higher = more viable cells. Particulars: 5 µM; treatment time 24 h; reporter: 7TFP. In outline: (§1)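 Colorectal cancer lines with stably integrated lentiviral TCF/Wnt firefly luciferase reporters received library compounds at a final 5 µM, 24 h after seeding into 384-well plates, for a 24 h exposure. Reported figures are plate-median-normalised firefly luciferase or CellTiterGlo luminescence per well. They average two independent replicates.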

The subject of another assay is HCT116. Described as above. As to conditions: 5 µM; treatment time 24 h; reporter: TCF4/Wnt. Put shortly:
as §1

The test system of assay [2] is SW480. Described as above. Particulars: 5 µM; treatment time 24 h; reporter: 7TFP. In outline:
as §1

Assay [3] relates to DLD1. The assay can be described thus: TCF/Wnt firefly luciferase reporter signal relative to plate median (fraction of plate median); higher = higher Wnt reporter signal. Particulars: 5 µM; treatment time 24 h; reporter: 7TFP. In outline: as §1
For orientation: Reporter assays use an easily measured gene product as a stand-in for the process of interest.

Assay [4] deals with SW480. The assay is described as above. As to conditions: 5 µM; treatment time 24 h; reporter: 7TFP. In outline:
as §1

For the molecule `CC(=O)O[C@@H]1CC2C(C)(C)[C@H](O)C=C[C@]2(C)C2CC[C@]3(C)C(=CC(=O)O[C@H]3c3ccoc3)[C@@]21C` (stereo partly drawn) [3-alpha-HYDROXYDEOXYGEDININ], the figures for the cell viability in the assay with DLD1 [1], with HCT116 and in the assay with SW480 [2] were 1.08 ± 0.092, 1.11 ± 0.014 and 1.08 ± 0.11, respectively. Moreover, the results for the “TCF/Wnt firefly luciferase reporter signal” value with DLD1 [3] and with SW480 [4] were 1.04 ± 0.097 and 0.943 ± 0.076, respectively.
The like results for `COc1cccc2c1cc([N+](=O)[O-])c1c(C(=O)O)cc3c(c12)OCO3` were, in that order, 0.983 ± 0.052, 1.06 ± 0.098, 1.01 ± 0.018, 1.28 ± 0.12 and 1.1 ± 0.13.
As for `O=C1C[C@@H]2OCC=C3CN4CC[C@]56c7ccccc7N1[C@H]5[C@H]2[C@H]3C[C@H]46`, the cell viability worked out at 1.06 ± 0.14 in the assay with DLD1 [1], 0.963 ± 0.015 in the assay on HCT116 and 1.05 ± 0.071 in the assay on SW480 [2]. The “TCF/Wnt firefly luciferase reporter signal” value with DLD1 [3] came out at 0.927 ± 0.044; in the assay on SW480 [4], 0.997 ± 0.089.
On the same counts, the results for `CC1(C)C2CC(=O)[C@]3(C)C(CC[C@@]4(C)[C@H](c5ccoc5)OC(=O)[C@H]5O[C@]543)[C@@]2(C)C(=O)C[C@H]1O` (stereo not given in full) are 1.015 ± 0.0071, 0.988 ± 0.018, 1.01 ± 0.071, 0.918 ± 0.037 and 0.965 ± 0.079.
As to `Oc1ccc(Cl)cc1`, the cell viability in the assay with DLD1 [1] came out at 1.06 ± 0.064; in the assay with HCT116, 0.892 ± 0.025; in the assay on SW480 [2], 0.961 ± 0.04. For the same molecule, the “TCF/Wnt firefly luciferase reporter signal” value in the assay on DLD1 [3] came out at 1.03 ± 0.042; in the assay with SW480 [4], 1.115 ± 0.0071.
On the same counts, the results for `C=C(C)c1cc2cc(C(C)=O)c(O)cc2o1` are 1.14 ± 0.13, 1.06 ± 0.071, 1.07 ± 0.057, 1.21 ± 0.29 and 1.12 ± 0.085.
On the same counts, the results for `COc1ccc(Cc2nccc3cc(OC)c(OC)cc23)cc1OC` are 1.09 ± 0.085, 1.01 ± 0.1, 0.994 ± 0.066, 0.961 ± 0.052 and 1.07 ± 0.057.
The like results for `CC(=O)O[C@H]1C[C@@H](OC(C)=O)C(C)(C)C2C[C@@H](OC(C)=O)[C@]3(C)C(CC[C@@]4(C)[C@H](c5ccoc5)C(=O)[C@H]5O[C@]543)[C@]21C` (stereo not given in full) were, in that order, 0.99 ± 0.014, 1.06 ± 0.19, 1.02 ± 0.035, 1.2 ± 0.057 and 1.09 ± 0.078.
`CCCC(C)C1(CC)C(=O)NC(=O)NC1=O` (stereo not given): the cell viability in the assay with DLD1 [1] turned out to be 1 ± 0.079; with HCT116 it was 0.981 ± 0.02; with SW480 [2], 0.978 ± 0.0014. For the same molecule, the entries for the “TCF/Wnt firefly luciferase reporter signal” value in the assay on DLD1 [3] and in the assay with SW480 [4] were 0.948 ± 0.018 and 0.933 ± 0.11, respectively.
The like results for `CN1CCCCC1c1ccc(-c2cccnc2)nc1` (stereo not given) were, in that order, 0.963 ± 0.024, 0.901 ± 0.12, 1.01 ± 0.027, 1.03 ± 0.021 and 0.983 ± 0.096.
The like results for `O=C1c2ccccc2-c2cccc3cccc1c23` were, in that order, 1 ± 0.084, 0.852 ± 0.088, 0.991 ± 0.028, 0.912 ± 0.056 and 0.987 ± 0.033.
On the same counts, the results for `O=P1(N(CCCl)CCCl)NCCCO1` (stereo not given) are 1.03 ± 0.035, 0.955 ± 0.015, 0.959 ± 0.051, 1.1 ± 0.18 and 0.92 ± 0.014.
`CCC(N)C(O)c1ccc(O)c(O)c1` (stereo not given): the results for the cell viability in the assay on DLD1 [1], with HCT116 and in the assay with SW480 [2] were 1.02 ± 0.055, 1.1 ± 0.05 and 1.07 ± 0.057, respectively. The figures for the “TCF/Wnt firefly luciferase reporter signal” value in the assay with DLD1 [3] and in the assay with SW480 [4] were 1.03 ± 0.22 and 1.08 ± 0.071, respectively.
The like results for `CC(CCc1ccccc1)NC(C)C(O)c1ccc(O)cc1` (stereo not given) were, in that order, 0.942 ± 0.064, 0.904 ± 0.061, 0.902, 1.2 ± 0.11 and 1.12 ± 0.014.
